Screening data from PubChem BioAssay.
SARS PLpro yeast-1: SARS-CoV PLP inhibition in yeast; S. cerevisiae expressing SARS-CoV PLpro, growth rescue; Potency, µM (titrated, usually from 32.9 µM), inactives show at the top dose activity, positive = growth rescue, most hits filed as activators; hit rate 0.19% among 330,000; AID 485353; calls by dose curve; also: potency is read from the fitted curve at half-maximal effect; 0% is about no effect; nearly all actives have a fitted effect of over 55% in size
Pf growth 96h: inhibits malaria parasite growth, 96 h; P. falciparum luciferase reporter growth, 96 h; Potency, µM (top dose mostly 28.7 µM), inactives show at the highest dose activity change, negative = inhibition, usual class: inhibitors; hit rate 6.9% among 320,000; AID 504834; also: potency is read from the fitted curve at half-maximal effect; % is scaled to controls: 0 for no effect and ±100 for the full control effect
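Infected RBCs, 2% Hct / 0.05% parasitemia final; luciferase-reporter P. falciparum; cpd 96 h, 37 C, 5% CO2; luciferase detection reagent; luminescence.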
Sm TGR inh: blocks Schistosoma mansoni thioredoxin glutathione reductase | purified TGR, DTNB reduction, TNB absorbance 405 nm | Q962Y6 | hit rate 3% among 360,000 | Potency, µM (titrated, usually from 114 µM), without a hit: top-dose activity change, negative = inhibition, hits mostly inhibitors | AID 485364; also: potency is read from the fitted curve at half-maximal effect; % is scaled to controls: 0 for no effect and ±100 for the full control effect; nearly all actives have a fitted effect of over 60% in size
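Kinetic colorimetric format: TGR-catalysed, NADPH-driven DTNB reduction monitored via TNB absorbance. Enzyme dispensed at 20 nM; compound exposure 15 min at room temperature before reaction start.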
Pf growth 48h: inhibits P. falciparum growth in the first generation, 48 h | AID 504832 | P. falciparum luciferase growth in erythrocytes, 48 h | Potency, µM (highest dose often 28.7 µM), without a hit: top-dose activity change, negative = inhibition, usual class: inhibitors | hit rate 5.9% among 310,000; also: potency is read from the fitted curve at half-maximal effect; % is scaled to controls: 0 for no effect and ±100 for the full control effect
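A one-generation exposure of luciferase-tagged malaria parasites in RPMI 1640/Albumax erythrocyte culture, 37 C and 5% CO2. Inhibition is inferred from decreased luminescence after adding detection reagent.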
AmpC inh detg: AmpC beta-lactamase inhibition with detergent present; AmpC hydrolysis of nitrocefin, absorbance 480 nm, 0.01% Triton; Potency, µM (titrated, usually from 114 µM), inactives show at the top dose activity change, negative = inhibition, most hits filed as inhibitors; hit rate 0.041% among 370,000; AID 485294;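 also: potency is read from the fitted curve at half-maximal effect; 0% = no-compound wells and -100% = no-enzyme wells; nearly all actives have a fitted effect of over 25% in size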
Target sequence (P00811 whole entry, looked up): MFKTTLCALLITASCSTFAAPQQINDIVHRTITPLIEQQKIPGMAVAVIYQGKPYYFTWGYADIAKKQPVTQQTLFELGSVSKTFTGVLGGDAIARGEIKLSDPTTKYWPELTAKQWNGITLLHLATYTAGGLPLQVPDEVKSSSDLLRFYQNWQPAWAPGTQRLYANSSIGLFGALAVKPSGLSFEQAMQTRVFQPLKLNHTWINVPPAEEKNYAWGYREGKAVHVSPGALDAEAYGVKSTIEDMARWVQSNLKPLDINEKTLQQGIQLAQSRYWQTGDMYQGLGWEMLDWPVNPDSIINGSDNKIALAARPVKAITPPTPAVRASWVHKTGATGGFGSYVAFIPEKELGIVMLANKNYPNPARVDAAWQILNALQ
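20 mM phosphate pH 7.0 + 0.01% (detergent screen) or 0.0001% Triton X-100; 5.3 nM AmpC reagent; cpd preinc 15 min RT; nitrocefin (800 uM stock) to start; A480 q20 s × 4 min; Activity was normalised to no-enzyme and no-compound control wells.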
AmpC no deterg: inhibitors of E. coli AmpC beta-lactamase without detergent. hit rate 0.52% among 330,000. P00811. AmpC nitrocefin hydrolysis, absorbance 480 nm, 0.0001% Triton. AID 485341. Potency, µM (highest dose often 57.1 µM), without a hit: top-dose activity change, negative = inhibition, usual class: inhibitors;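 also: potency is read from the fitted curve at half-maximal effect; plate controls were no compound for no effect and no enzyme for full effect; nearly all actives have a fitted effect of over 20% in size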
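AmpC (5.3 nM in the dispensed reagent) in 20 mM phosphate pH 7.0 with 0.01% (detergent screen) or 0.0001% Triton X-100 was preincubated with compounds for 15 min at room temperature. Nitrocefin was then added from an 800 uM solution, and hydrolysis was followed at 480 nm.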
SARS PLpro yeast-2: Validates SARS-CoV PLpro inhibitor hits in yeast | shares compounds with SARS PLpro yeast-1 | yeast expressing SARS-CoV PLpro, growth phenotype rescue | calls only | hit rate 19% among 1,000; call rule not given here
An asterisk follows results filed as active; i = inactive; ? = inconclusive; / = not tested or not shown; + = active, no number. Compounds with a hit are over-represented: about 12% of the library has one in this group of screens. Unless noted, calls follow the shape of the dose curve; as a rule, active = well fitted curve in the direction sought with a large enough effect; inconclusive = small, poorly fitted or top-dose-only effect, or another doubt; inactive = no such curve, though single readings can be large; an effect the other way counts as inactive or inconclusive.

SMILES	SARS PLpro yeast-1	Pf growth 96h	Sm TGR inh	Pf growth 48h	AmpC inh detg	AmpC no deterg	SARS PLpro yeast-2
Cc1ccc(N(C(=O)CNC(=O)c2ccco2)C(C(=O)NC2CCCCC2)c2cccnc2)cc1C (centres undefined)	-2%	?	-10%	?	-12%	69%	/
Cc1ccc(C)c(Cn2c(=O)n(-c3ccccc3)c(=O)c3c4c(sc32)CCCC4)c1	/	/	-6%	/	2%	/	/
O=C(O)CCC(=O)Nc1ccccc1C(=O)Nc1ccccc1	15%	/	-4%	1%	-13%	0%	/
Fc1ccc(Nc2c(-c3c[nH]c4ccccc34)nc3ccccn23)cc1	/	/	-6%	/	0%	/	/
COc1ccccc1CNC(=O)c1ccc2c(c1)sc1nc(-c3ccc(F)cc3)cn12	/	/	29%	/	24%	/	/
CCC1CCCCN1CCCNC(=O)c1ccc2c(c1)sc1nc(-c3ccc(F)cc3)cn12 (centres undefined)	/	/	0%	/	1%	/	/
O=C(Nc1ccccc1F)Nc1cc(Cl)ccc1-n1cncn1	-1%	16%	1%	0%	-10%	-8%	/
Cc1c(N/N=C(\C#N)C(=O)c2ccc(Cl)cc2)c(=O)n(-c2ccccc2)n1C	13µM*	113%	-4%	12µM*	7%	-16%	i
Cc1cccc(OCCNc2cc(N3CCN(CCO)CC3)ccc2[N+](=O)[O-])c1	13µM*	136%	-2%	?	-3%	136%	i
Fc1ccccc1C1c2cccn2CCN1C(=S)Nc1ccc(Br)cc1 (centres undefined)	1%	-6%	-25%	-14%	9%	2%	/
COc1ccc(-n2nc(C(=O)N3CCN(c4cccc(C(F)(F)F)c4)CC3)c3c4ccccc4n(C)c3c2=O)cc1Cl	/	/	4%	/	-2%	/	/
Cc1ccc(CN2CCN(/N=C/c3ccc(C(F)(F)F)cc3)CC2)c(C)c1	?	13%	-2%	?	?	-12%	i
O=C(NNC(=S)NCc1ccco1)c1ccc(Cl)s1	6%	?	-34%	43%	-8%	-17%	/
CC1Cn2c(C(=O)NCCc3ccc(Cl)cc3)cc3cccc(c32)S1 (centres undefined)	/	/	5%	/	27%	/	/
Cc1nnc(NC(=O)CSc2ncnc3c2cnn3-c2ccccc2C)s1	-5%	59%	0%	4%	-10%	-17%	/
COc1ccc(CCNC(=O)c2cc(Nc3cc(C)cc(C)c3)nc3ccccc23)cc1OC	/	/	-2%	/	1%	/	/
Cc1cccc(NC(=O)NNC(=O)c2cc3ccccc3cc2O)c1C	6%	-26%	2%	10%	1%	?	/
CCCCC(=O)NC(Nc1sc2c(c1C(N)=O)CCCC2)(C(=O)OCC)C(F)(F)F (centres undefined)	8%	?	-15%	0%	-1%	-13%	/
CCCOC(=O)C1=C(C)NC2=C(C(=O)CCC2)C1c1cc(OC)ccc1OC (centres undefined)	-3%	5%	-19%	-15%	?	2%	/
O=C(Oc1c(CN2CCOCC2)cc(Cl)c2cccnc12)c1ccccc1F	2.5µM*	2.1µM*	1%	-13%	7%	-5%	?
CCC(=O)Nc1ccc(Cl)c(NC(=O)c2cccc(OC)c2)c1	0%	14%	/	-6%	6%	-3%	/
CC(C)Oc1ccc(Cn2c(-c3ccco3)n[nH]c2=S)cc1	22µM*	?	-4%	-16%	4%	-22%	i
Cc1ccc(C(=O)N(CC(=O)NC2CCCCC2)c2ccccc2C)s1	-2%	?	-6%	-21%	-1%	-7%	/
S=C(NNc1ccc2ccccc2c1)NC1CCCCC1	/	-4%	-22%	-1%	-6%	?	?
Cc1ccccc1NC(=O)C1(C)Cc2ccccc2C(=O)O1 (centres undefined)	?	?	10%	?	-7%	-29%	?
SMILES	SARS PLpro yeast-1	Pf growth 96h	Sm TGR inh	Pf growth 48h	AmpC inh detg	AmpC no deterg	SARS PLpro yeast-2
CN1C(=O)SC(Nc2cccc3ccccc23)C1=O (centres undefined)	13µM*	85%	0%	9%	2%	-26%	i
CC(OC(=O)c1cccc(-n2cnnn2)c1)C(=O)c1ccccc1 (centres undefined)	?	28%	-15%	16%	?	?	i
C[C@@H](NC(=O)[C@@H]1Cc2ccccc2CN1)C(=O)NCC1CCCO1 (some centres undefined)	-4%	7%	-16%	11%	-1%	-16%	/
CCOC(=O)c1sc(=S)n(C)c1NC(=O)c1ccccc1Cl	22µM*	?	-10%	10%	-1%	-19%	i
Cc1ccc(S(=O)(=O)N2CCCCC2)cc1NC(=O)CSc1nc(N)cc(=O)[nH]1	-2%	/	/	/	/	-33%	/
CN(C)c1cccc(C(=O)N/N=C/c2ccsc2)c1	20µM*	59%	-18%	122%	-9%	-28%	i
C=CCc1c(C)nc(-c2ccccc2)nc1Nc1ccc(O)cc1	-2%	?	-19%	12%	?	-47%	/
O=C(N/N=C/c1cc2c3c(c1O)CCCN3CCC2)c1ccccc1O	2.8µM*	2.6µM*	?	3.3µM*	-11%	-25%	?
O=C1NC(=O)N(c2ccc(F)cc2)C(=O)/C1=C/c1ccc(N2CCOCC2)cc1	0%	1%	1%	-3%	3%	-34%	/
CCOC(=O)C1=C(CS(=O)(=O)c2ccc(F)c(C)c2)NC(=O)NC1c1ccc(O)c(O)c1 (centres undefined)	2%	3%	?	-13%	?	-20%	/
O=C1c2cccc(OCC(=O)N3CCCc4ccccc43)c2CCN1Cc1ccc(Br)cc1	-10%	?	-25%	?	-13%	0%	/
COc1ccc(OC)c(C2C=C(C34CC5CC(CC(C5)C3)C4)NC(=S)N2)c1 (centres undefined)	?	2.6µM*	-8%	8.3µM*	-14%	-51%	+
COc1ccc(C)cc1NC(=O)CN(C)S(=O)(=O)c1cnc[nH]1	?	/	9%	25%	1%	-10%	i
CC1CCCCC1NC(=O)C(Cc1ccccc1)NS(=O)(=O)c1cccs1 (centres undefined)	?	?	-30%	/	5%	-30%	i
COC(=O)c1ccc(OCC2c3cc(OC)c(OC)cc3CCN2C(=O)c2cccc(C)c2)cc1 (centres undefined)	/	/	8%	/	-1%	/	/
COc1ccc(OC)c(-c2csc(NC(=O)COC(=O)C3CCC3)n2)c1	0%	-11%	-6%	-9%	-10%	-15%	/
Cc1cc2c(cc1C)NC(CC(=O)NCc1ccccc1)C(=O)N2 (centres undefined)	-6%	21%	-2%	?	?	-26%	/
